About 79,000 compounds went through this panel and 15% of them were active in at least one assay; those are over-represented in the sample as a whole. Values without a mark were called inactive. The source made the active and inactive calls. No stated cut-off is given here; in the data, active means growth inhibition above about 70%; inactive means the rest.
What was measured:
[1] = NCI Yeast Anticancer Drug Screen. Data for the rad50 strain (AID 155);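 further: 0% = growth of vehicle-only cultures of the same strain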; details: S. cerevisiae rad50 strain growth inhibition, active compounds read high
In short: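 Yeast carrying a defined DNA repair defect were exposed to test compounds, and growth was compared with vehicle-treated controls to give percent inhibition.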

[2] = NCI Yeast Anticancer Drug Screen. Data for the mec2-1 strain (AID 157); details: S. cerevisiae mec2-1 strain, active compounds read high
In short: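 Strain: mec2-1 (DNA repair/cell cycle alteration). Compound exposure, then growth measured; inhibition expressed relative to vehicle.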

[3] = NCI Yeast Anticancer Drug Screen. Data for the sgs1 mgt1 strain (AID 161);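 further: 0% = growth of cultures given vehicle only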; details: S. cerevisiae sgs1 mgt1 strain, active compounds read high
In short: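 Genetically altered yeast, compound exposure, growth inhibition relative to vehicle.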

[4] = NCI Yeast Anticancer Drug Screen. Data for the cln2 rad14 strain (AID 165);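 further: 0% = growth equal to vehicle treated cultures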; details: S. cerevisiae cln2 rad14 strain, active compounds read high
In short: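 Compounds are applied to the cln2 rad14 yeast strain, and growth is then compared with that of vehicle-treated cultures to give inhibition.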

[5] = NCI Yeast Anticancer Drug Screen. Data for the bub3 strain (AID 167); details: S. cerevisiae bub3 mutant strain, active compounds read high
In short: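 Compounds were applied to a genetically altered yeast strain carrying a cell-cycle control defect. Growth inhibition was scored against vehicle-treated controls.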

[6] = NCI Yeast Anticancer Drug Screen. Data for the mlh1 rad18 strain (AID 175); details: S. cerevisiae mlh1 rad18 strain growth inhibition, active compounds read high
In short: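 Read-out is yeast growth inhibition, calculated against vehicle-only controls. The compound was applied to a strain engineered with DNA damage repair alterations.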

[7] = at 5.0 µM (retest, dose inferred, filed as 0.5)
[8] = at 50.0 µM (retest, dose inferred, filed as 5.0)

SMILES | growth inhibition [1, 7] | growth inhibition [1, 8] | growth inhibition ([1]; at 50.0 µM) | growth inhibition [2, 7] | growth inhibition [2, 8] | growth inhibition ([2]; at 50.0 µM) | growth inhibition [3, 7] | growth inhibition [3, 8] | growth inhibition ([3]; at 50.0 µM) | growth inhibition [4, 7] [%] | growth inhibition [4, 8] | growth inhibition ([4]; at 50.0 µM) | growth inhibition [5, 7] | growth inhibition [5, 8] | growth inhibition ([5]; at 50.0 µM) | growth inhibition [6, 7] [%] | growth inhibition [6, 8] | growth inhibition ([6]; at 50.0 µM)
CCS(=O)(=O)/C=C(\C#Cc1ccccc1)c1ccccc1 | 9% | 84% (active) | 79.2% (active) | -1% | 95% (active) | 82.4% (active) | 5% | 90% (active) | 83.7% (active) | 12 | 81% (active) | 80.3% (active) | 11% | 99% (active) | 87.5% (active) |  |  | 
COC(=O)C(C#N)=C(SC)SC | 7% | 99% (active) | 99.3% (active) | 4% | 99% (active) | 98.2% (active) | 17% | 99% (active) | 99.5% (active) | -3 | 98% (active) | 95.2% (active) | 1% | 99% (active) | 98.9% (active) | 41 | 99% (active) | 99.1% (active)
Oc1cc2ccccc2c2ccccc12 | 0% | 93% (active) | 99.2% (active) | 2% | 83% (active) | 99.2% (active) | 4% | 87% (active) | 98.9% (active) | -15 | 97% (active) | 98.5% (active) | 16% | 96% (active) | 99.2% (active) | 6 | 93% (active) | 98.9% (active)
Cc1c(C)n(-c2ccccc2)c2nc(S(C)(=O)=O)nc(S(C)(=O)=O)c12 | 1% | 98% (active) | 71.2% (active) | 8% | 98% (active) | 79.3% (active) | -15% | 95% (active) | 86.3% (active) | 40 | 97% (active) | 86.4% (active) | 0% | 98% (active) | 85% (active) |  |  | 
C=C(c1ccccc1)[N+](=O)[O-] | 94% (active) | 99% (active) | 99.2% (active) | 63% | 99% (active) | 99.4% (active) | 59% | 99% (active) | 99.6% (active) | 37 | 99% (active) | 99.1% (active) | 67% | 99% (active) | 99.3% (active) |  |  | 
CC(SCc1ccccc1)C(=O)O (stereo unspecified) | -10% | 10% | -9.25% | 3% | 7% | -29.8% | -6% | 3% | -35.9% | 9 | -1% | 73% (active) | -21% | -2% | -18.6% |  |  | 
Cc1c2c(c(O)c3c(O)cccc13)C(=O)C1(O)C(=O)C(C(N)=O)C(O)C(N(C)C)C1C2 (stereo unspecified) | 27% | 99% (active) | 65.7% | 82% (active) | 100% (active) | 99.2% (active) | -90% | 100% (active) | 58% | 66 | 99% (active) | 98.7% (active) | 61% | 99% (active) | 98.6% (active) |  |  | 
CCN(CC)CCOc1ccc(/C(C#N)=C/c2ccc(C(F)(F)F)cc2)cc1 | 36% | 96% (active) | 75.5% (active) | 34% | 99% (active) | 48.6% | 65% | 98% (active) | 90.5% (active) | 48 | 90% (active) | 69.3% | 54% | 98% (active) | 54.1% | 38 | 99% (active) | 90.8% (active)
CC(=O)N1CCC(Cc2ccccc2)CC1 | -105% | 95% (active) | 2.3% | -46% | 80% (active) | 18.3% | -49% | 92% (active) | 11.2% | -55 | 70% (active) | 56.9% | -51% | 89% (active) | 22.4% | -103 | 91% (active) | 25%
CCOC(=O)C[n+]1c(C)cc(-c2ccccc2)cc1C | -2% | 1% | 13.6% | 7% | -15% | 6.3% | -1% | -3% | 12.2% | -1 | 2% | 28.1% | 24% | -4% | 14.2% | 9 | 21% | 7.55%
O=C(Nc1ccc(F)c([N+](=O)[O-])c1)NC(Cc1ccccc1)c1ccccc1 (stereo unspecified) | -11% | 86% (active) | 91.6% (active) | -2% | 93% (active) | 94.2% (active) | 12% | 92% (active) | 94.2% (active) | 2 | 92% (active) | 88.9% (active) | -4% | 92% (active) | 81.8% (active) | 26 | 91% (active) | 93.1% (active)
Clc1ccc(-c2noc(CN3CCCCC3)n2)cc1 | 10% | 38% | 66% | 0% | 24% | 15.2% | 2% | 62% | 49.6% | -7 | 21% | 73.3% (active) | -1% | 25% | 71.9% (active) |  |  | 
S=C(NC(=S)Nc1ccc(Cl)cc1)Nc1ccc(Cl)cc1 | 4% | -4% | 68% | 1% | 2% | 61.9% | 5% | 8% | 72.1% (active) | -9 | -8% | 50.8% | -4% | 2% | 77.6% (active) | 20 | 10% | 78.7% (active)
Cc1c(C2CC(=O)NC2=O)c2ccccc2n1C (stereo unspecified) | 3% | 3% | 6.55% | -1% | 0% | 6.25% | -1% | -1% | -13.8% | -4 | -5% | 69% | 4% | 3% | -20.6% |  |  | 
C[Si](C)(c1ccccc1)C1CC(=O)CC(=O)C1 | 41% | 54% | 49.9% | 26% | 65% | 55.2% | 47% | 50% | 69.5% | 29 | 39% | 65.1% | 38% | 53% | 56% | 44 | 63% | 48.8%
O=C1CCCCCC1Cc1cc(O)c(CC2CCCCCC2=O)cc1O (stereo unspecified) | 10% | 54% | 91.8% (active) | 8% | 34% | 80.2% (active) | 12% | 82% (active) | 86.5% (active) | -6 | 32% | 11.2% | -3% | 33% | 64.2% |  |  | 
c1ccc2c(c1)Nc1cc3ccccc3cc1N2 | 41% | 91% (active) | 74% (active) | 30% | 61% | 43.1% | 11% | 47% | 36.3% | -9 | 41% | 22.9% | 39% | 80% (active) | 43.1% | 37 | 75% (active) | 61.6%
O=C(Cc1ccc2c(c1)OCO2)c1ccc(O)cc1O | 6% | 84% (active) | 97.4% (active) | 1% | 93% (active) | 98.4% (active) | 9% | 85% (active) | 96.7% (active) | 6 | 84% (active) | 96.1% (active) | 10% | 90% (active) | 97.2% (active) | 5 | 88% (active) | 96.5% (active)
O=C(O)CCCc1ccc2c(c1Br)C=CC2 | 10% | 68% | 72.3% (active) | 13% | 72% (active) | 63.6% | 11% | 73% (active) | 87.2% (active) | 11 | 74% (active) | 72.9% (active) | 8% | 86% (active) | 94% (active) | 3 | 76% (active) | 79.6% (active)
O=C(/C=C\c1cc(Br)ccc1O)/C=C/c1cc(Br)ccc1O | 58% | 90% (active) | 76.8% (active) | 95% (active) | 91% (active) | 75.8% (active) | 80% (active) | 91% (active) | 73.3% (active) | 36 | 88% (active) | 36.4% | 95% (active) | 91% (active) | 89% (active) | 48 | 86% (active) | 75% (active)
CN(C)c1c([N+](=O)[O-])cc(N2C(=O)C=CC2=O)cc1[N+](=O)[O-] | 81% (active) | 91% (active) | 91.8% (active) | 88% (active) | 98% (active) | 93.2% (active) | 23% | 100% (active) | 93.8% (active) | 50 | 99% (active) | 90.8% (active) | 47% | 96% (active) | 92.3% (active) |  |  | 

— PubChem BioAssay (NCI)
